# Several values for one entry are separate records, joined by “and”; a condition that tells them apart may be missing. Identical values can stand only once. Records with an inconclusive call do not appear. Where a call stands in place of a potency, no number is given. The source holds several records for some structures; these can differ, active in one and inactive in another. Activity calls are given as the source filed them. Unless noted, calls follow the shape of the dose curve; as a rule, active = well fitted curve in the direction sought with a large enough effect in the repeat runs; inconclusive = weak or mixed curves; inactive = no such curve, though single readings can be large; an effect the other way counts as inactive or inconclusive. Residues, ends and D or L forms follow the SMILES beside them.
# Legend:
# [1] = target: Retinoic acid receptor RXR-alpha (Homo sapiens) (UniProt P19793); assay: qHTS assay to identify small molecule agonists of the RXR signaling pathway (AID 1159527; calls by dose curve; also: nearly all actives have a fitted effect of over 35% in size; also: potency is read from the fitted curve at half-maximal effect)
# Sequence of Retinoic acid receptor RXR-alpha (Homo sapiens) (P19793 whole entry, looked up): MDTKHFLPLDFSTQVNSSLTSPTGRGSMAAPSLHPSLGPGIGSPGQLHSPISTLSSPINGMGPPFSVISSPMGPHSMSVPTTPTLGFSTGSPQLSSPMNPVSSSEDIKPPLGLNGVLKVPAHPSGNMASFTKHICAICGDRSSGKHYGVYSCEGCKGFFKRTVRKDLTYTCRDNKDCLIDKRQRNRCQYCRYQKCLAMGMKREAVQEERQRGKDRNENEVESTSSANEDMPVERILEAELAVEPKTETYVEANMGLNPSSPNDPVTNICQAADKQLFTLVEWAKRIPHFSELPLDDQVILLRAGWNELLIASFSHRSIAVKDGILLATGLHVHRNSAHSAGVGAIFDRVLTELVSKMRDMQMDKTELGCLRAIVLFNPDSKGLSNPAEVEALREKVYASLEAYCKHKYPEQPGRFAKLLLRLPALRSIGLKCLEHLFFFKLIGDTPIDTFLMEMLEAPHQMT
# Outline: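 Cells plated at 2,000/well, rested 5 hr at 37 C, pin-dosed with DMSO compound solutions, incubated 16 hr, then loaded with B/G FRET substrate for 2 hr at RT before dual-emission fluorescence reading.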
# [2] = qHTS assay to identify small molecule agonists of the RXR signaling pathway - cell viability counter screen (AID 1159529); also: nearly all actives have a fitted effect of over 50% in size; also: potency is read from the fitted curve at half-maximal effect
# Outline: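 Steps: seed RXR-alpha-UAS-bla HEK 293T cells in assay medium containing 2% charcoal-stripped FBS; incubate 5 hr; add compounds in DMSO; incubate 16 hr at 37 C; after the bla read, add CellTiter-Glo and read luminescence at 30 min.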
# [3] = qHTS assay to identify small molecule antagonists of the retinoid acid receptor (RAR) signaling pathway - cell viability counter screen (AID 1159551); also: nearly all actives have a fitted effect of over 35% in size
# Outline: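 Viability of C3RL4 cells is quantified from ATP by luminescence after 6 h treatment at 37 C with compounds and 1 uM retinol.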
# [4] = qHTS assay to identify small molecule antagonists of the retinoic acid receptor (RAR) signaling pathway (AID 1159552; also: nearly all actives have a fitted effect of over 50% in size)
# Outline: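 Retinol at 1 uM final stimulated RARE-luciferase expression in C3RL4 cells exposed to test compounds for 6 hr at 37 C. Reduced luminescence, read 30 min after detection reagent, indicated pathway antagonism.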
# [5] = qHTS assay to identify small molecule agonists of the retinoic acid receptor (RAR) signaling pathway (AID 1159553)
# Outline: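 Compounds dissolved in DMSO were pinned onto C3RL4 cells seeded the previous day, and plates were held 6 hr at 37 C. RARE-driven luciferase output was then read by luminescence.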
SMILES,Potency [1],Potency [2],outcome [3],Potency [4],outcome [5]
C/C=C/c1ccc(OC)cc1,inactive,inactive,inactive,–,–
COC(=O)[C@H](Cc1ccccc1)NC(=O)[C@@H](N)CC(=O)O (H-Asp-Phe-OMe),inactive,inactive,inactive,inactive,inactive
O=NO,inactive,inactive,inactive,inactive,inactive
Cc1ccc(C)c(OCCCC(C)(C)C(=O)O)c1,inactive,inactive,inactive,inactive,inactive
O=C(O)c1cccc([N+](=O)[O-])c1,inactive,inactive,inactive,–,–
CCCCOC(=O)CC(CC(=O)OCCCC)(OC(C)=O)C(=O)OCCCC,inactive,inactive,inactive,–,–
O=C(O)CCC(=O)O,inactive,inactive,inactive,inactive,inactive
CC(=O)OCC(COC(C)=O)OC(C)=O,inactive,inactive,inactive,–,–
O=C(O)C(=O)O,inactive,inactive,inactive,inactive,inactive
O=C(c1ccccc1)c1ccccc1,inactive,inactive,inactive,inactive,inactive
Cc1cn([C@H]2C[C@H](N=[N+]=[N-])[C@@H](CO)O2)c(=O)[nH]c1=O,inactive,inactive,inactive,inactive,inactive
c1ccc2[nH]ccc2c1,inactive,48.2 µM (active) and inactive,inactive,–,–
CCCC(O)C(CC)CO (stereo not drawn),inactive,inactive,inactive,–,–
O=C(c1ccccc1)C(O)c1ccccc1 (stereo not drawn),inactive and 38.9 µM (active),inactive,inactive,inactive,inactive
CC(O)CO (stereo not drawn),inactive,inactive,inactive,inactive,inactive

# From PubChem BioAssay (Tox21)
